Reference: PubChem BioAssay (NCI)
The panel holds about 79,000 compounds, 15% with a hit somewhere; the sample as a whole holds those more often. Unmarked numbers belong to inactive results. Active and inactive are the calls of the source. No stated cut-off is given here; in the data, active means growth inhibition above about 70%; inactive means the rest.

Assay: NCI Yeast Anticancer Drug Screen. Data for the cln2 rad14 strain (AID 165);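 further: 0% = growth equal to vehicle treated cultures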
Settings: S. cerevisiae cln2 rad14 strain, at 50.0 µM, hits give high values
In short: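 Relative to vehicle controls, growth inhibition of compound-treated cln2 rad14 yeast was recorded.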

Question: Which growth inhibition does the source give for `N#Cc1c(SCc2ccc(Cl)cc2)nsc1Nc1ccc(Cl)cc1` here?
Answer: Its growth inhibition is 87.7% (active).

Question: Which growth inhibition does the source give for `CC(CO)(Nc1ccc([N+](=O)[O-])cc1[N+](=O)[O-])C(=O)O` (stereo not given) here?
Answer: The growth inhibition was 70.1% (active).

Question: With `O=[N+]([O-])/C(C(Cl)=C(Cl)Cl)=C(/Nc1ccccc1)Sc1ccccc1` as the molecule, how does the growth inhibition read?
Answer: The growth inhibition was 23.8%.

Question: Which growth inhibition does the source give for `CC(SCc1ccccc1)C(=O)O` (stereo not given) here?
Answer: Its growth inhibition is 73% (active).

Question: With `O=C1C2(Cl)C(Cl)=C(Cl)C1(Cl)C1(Cl)C(Cl)=C(Cl)C(=O)C21Cl` (stereo not given) as the molecule, how does the growth inhibition read?
Answer: Its growth inhibition is 76.4% (active).

Question: Which growth inhibition does the source give for `O=C(CNC(=O)c1ccccc1)Oc1c(Cl)c(Cl)c(Cl)c(Cl)c1Cl` here?
Answer: Its growth inhibition is 65.9%.

Question: Which growth inhibition does the source give for `CN(C)c1nc(NNS(=O)(=O)c2ccc(N)cc2)nc(N(C)C)n1` here?
Answer: The growth inhibition was 55%.

Question: With `CC1(C(Cl)(Cl)Cl)C=CC(O)(C#CC2(O)C=CC(C)(C(Cl)(Cl)Cl)C=C2)C=C1` (stereo not given) as the molecule, how does the growth inhibition read?
Answer: The growth inhibition was 95.7% (active).

Question: With `COCCN1C(=O)C2c3[nH]c4ccccc4c3C3CCC(C(C)(C)C)CC3C2C1=O` (stereo not given) as the molecule, how does the growth inhibition read?
Answer: The growth inhibition was 95.6% (active).

Question: With `Cc1nc(N)sc1N=Nc1cccc(Cl)c1Cl` as the molecule, how does the growth inhibition read?
Answer: The growth inhibition was 53.8%.

Question: Which growth inhibition does the source give for `ClC1=C(Cl)C2c3ccccc3C1c1ccccc12` here?
Answer: Its growth inhibition is 65.2%.

Question: Which growth inhibition does the source give for `C=C/C=C/CC=C` here?
Answer: The growth inhibition was 85.3% (active).

Question: Which growth inhibition does the source give for `C/C(=N\NC(=S)NCc1ccccc1)c1nccnc1C` here?
Answer: The growth inhibition was 85.9% (active).

Question: With `COC(=O)c1cc(OC)c(OC)c(OC)c1` as the molecule, how does the growth inhibition read?
Answer: The growth inhibition was -23.3%.

Question: Which growth inhibition does the source give for `Nc1nc2c(ccc3ccccc32)s1` here?
Answer: Its growth inhibition is 61.2%.

Question: With `N=C(N)c1ccc(N=Nc2cc(/C=C/c3ccccc3)ccc2O)cc1` as the molecule, how does the growth inhibition read?
Answer: Its growth inhibition is 98.3% (active).

Question: For `O=C1NC(=O)N(c2ccc([N+](=O)[O-])cc2)C1=O`, which growth inhibition is on record?
Answer: Its growth inhibition is 18.1%.

Question: With `O=C(Nc1cc(Cl)cc(Cl)c1)OCCCl` as the molecule, how does the growth inhibition read?
Answer: The growth inhibition was 92% (active).

Question: Which growth inhibition does the source give for `Cc1[nH]nc(-c2ccon2)c1N=O` here?
Answer: The growth inhibition was 4.65%.

Question: For `O=C(O)CCC(=O)c1ccc(C2CCCC2)c2ccccc12`, which growth inhibition is on record?
Answer: The growth inhibition was 72.7% (active).

Question: With `CC12CC(Br)(Br)C(=O)C3C1CCCC32` as the molecule, how does the growth inhibition read?
Answer: The growth inhibition was 75.7% (active).

Question: For `O=[N+]([O-])c1ccc(NSc2ccccc2)cc1`, which growth inhibition is on record?
Answer: The growth inhibition was 90.6% (active).

Question: With `CCC1CCC(CC)C1=O` (stereo not given) as the molecule, how does the growth inhibition read?
Answer: The growth inhibition was 36.5%.

Question: With `Cc1cc(C(C)(CC(C)C)c2ccc(O)c(C)c2)ccc1O` as the molecule, how does the growth inhibition read?
Answer: The growth inhibition was 92.5% (active).

Question: Which growth inhibition does the source give for `N#CC1C(=O)SC2c3ccccc3C(=O)c3ccccc3C12` (stereo not given) here?
Answer: Its growth inhibition is 42.6%.

Question: Which growth inhibition does the source give for `COc1ccc(C2C3=C(CCCC3=O)Oc3cc4c(cc32)OCO4)cc1` (stereo not given) here?
Answer: Its growth inhibition is 96.3% (active).

Question: For `CCC(c1cccc(O)c1)C(CC)c1cccc(O)c1` (stereo not given), which growth inhibition is on record?
Answer: Its growth inhibition is 48.9%.

Question: Which growth inhibition does the source give for `CCCCCCCCCCCC1C(C#N)C(=O)NC(=O)C1C#N` (stereo not given) here?
Answer: The growth inhibition was -8.05%.

Question: With `O=C(NNC(=O)c1cccc(C(=O)NNC(=O)c2ccc(Cl)c(Cl)c2)n1)c1ccc(Cl)c(Cl)c1` as the molecule, how does the growth inhibition read?
Answer: The growth inhibition was 81.4% (active).

Question: With `CCOC(=O)CCC(NC(=O)c1ccc(NC(OC)c2nc3cc(C(F)(F)F)ccc3nc2-c2ccccc2)cc1)C(=O)OCC` (stereo not given) as the molecule, how does the growth inhibition read?
Answer: Its growth inhibition is 92.7% (active).

Question: Which growth inhibition does the source give for `CCOC(=O)c1c(C)[nH]c(CO)c1C` here?
Answer: Its growth inhibition is 31.8%.

Question: For `S=C(NC(=S)Nc1ccc(Cl)cc1)Nc1ccc(Cl)cc1`, which growth inhibition is on record?
Answer: Its growth inhibition is 50.8%.

Question: With `O=S(=O)(c1ccc(OCC(O)COc2ccc(S(=O)(=O)c3ccc(OCC4CO4)cc3)cc2)cc1)c1ccc(OCC2CO2)cc1` (stereo not given) as the molecule, how does the growth inhibition read?
Answer: Its growth inhibition is 2.95%.

Question: For `C=C(C)C(=O)OC1CC2=CC(CC3(C)OC3C3OC(=O)C(=C)C13)OC2=O` (stereo not given), which growth inhibition is on record?
Answer: The growth inhibition was 30.5%.

Question: Which growth inhibition does the source give for `c1ccc2c(c1)C[n+]1ccc3ccccc3c1-c1c3ccccc3cc[n+]1C2` here?
Answer: The growth inhibition was 53%.

Question: Which growth inhibition does the source give for `CCN(CC)CCOC(=O)Cc1cccc2c(=O)cc(-c3cccs3)oc12` here?
Answer: Its growth inhibition is 8.25%.

Question: Which growth inhibition does the source give for `C=C1C(=O)OC2C/C(C)=C/CC/C(C)=C/CCC3(COC(C)=O)OC3CC12` (stereo not given) here?
Answer: Its growth inhibition is 92.5% (active).

Question: Which growth inhibition does the source give for `CN1C=CC(C(O)(c2ccccc2)c2ccccc2)CC1` (stereo not given) here?
Answer: Its growth inhibition is 51.6%.

Question: Which growth inhibition does the source give for `OCc1cccc2c1Oc1ccccc1S2` here?
Answer: The growth inhibition was -59.5%.

Question: For `COC(=O)c1[nH]c(=O)c(C#N)c(C(=O)OC)c1C(=O)c1ccc(Cl)c(Cl)c1`, which growth inhibition is on record?
Answer: Its growth inhibition is 46.1%.
